# Only a selection was taken, and hits are over-represented in it overall.
# IDE exosite inh = insulin-degrading enzyme (human) exo-site inhibition; z-score at 20 µM; hit rate 6.3% among 17,000; P14735; purified IDE, FL-6b probe fluorescence polarization; active compounds read low; AID 1259349;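 active = z-score of -3 or lower, meaning strong loss of probe binding signal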;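 note: His-tagged human IDE residues 42-1019 made in E. coli with 30 nM FL-6b probe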
# Target sequence (P14735 42-1019 limits assumed): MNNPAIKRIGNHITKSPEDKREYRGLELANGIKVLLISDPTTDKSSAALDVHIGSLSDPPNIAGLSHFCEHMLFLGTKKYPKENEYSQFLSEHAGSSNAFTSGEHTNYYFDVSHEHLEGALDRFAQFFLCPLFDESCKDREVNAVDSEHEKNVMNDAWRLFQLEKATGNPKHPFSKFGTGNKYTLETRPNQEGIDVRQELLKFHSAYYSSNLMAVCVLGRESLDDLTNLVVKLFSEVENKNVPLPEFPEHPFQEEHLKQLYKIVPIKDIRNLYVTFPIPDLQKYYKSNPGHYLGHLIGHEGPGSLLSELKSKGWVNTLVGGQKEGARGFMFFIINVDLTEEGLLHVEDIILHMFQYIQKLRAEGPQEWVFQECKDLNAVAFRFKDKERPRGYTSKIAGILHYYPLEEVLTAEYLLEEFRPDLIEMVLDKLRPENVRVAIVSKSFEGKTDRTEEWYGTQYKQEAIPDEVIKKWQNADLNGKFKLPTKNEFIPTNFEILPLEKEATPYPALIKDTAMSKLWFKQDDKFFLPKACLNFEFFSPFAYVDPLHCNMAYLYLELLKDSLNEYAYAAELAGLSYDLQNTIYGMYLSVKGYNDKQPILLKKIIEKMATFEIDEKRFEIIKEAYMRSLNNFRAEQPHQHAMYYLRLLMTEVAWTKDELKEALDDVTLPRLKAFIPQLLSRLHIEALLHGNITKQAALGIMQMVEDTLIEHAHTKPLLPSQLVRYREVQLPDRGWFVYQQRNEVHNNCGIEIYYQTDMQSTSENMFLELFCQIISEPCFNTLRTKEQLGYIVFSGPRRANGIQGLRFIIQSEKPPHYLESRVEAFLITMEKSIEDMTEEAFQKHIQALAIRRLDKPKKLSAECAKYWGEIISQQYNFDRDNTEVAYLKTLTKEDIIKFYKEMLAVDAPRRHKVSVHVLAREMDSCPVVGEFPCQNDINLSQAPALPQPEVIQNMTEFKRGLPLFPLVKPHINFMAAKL
# Hits are given with their value; - = inactive; ! = a repeat was not active.
SMILES,IDE exosite inh
O=C(Nc1ccccc1F)N1CC(=O)N2[C@@H](CO)[C@H](c3ccc(C#Cc4ccccc4)cc3)[C@@H]2C1,-8.9
COCC(=O)N1CC2(CCN(Cc3ccccc3)CC2)c2c([nH]c3cc(OC)ccc23)[C@H]1CO,-
COCC(=O)NC[C@H]1N[C@H](CO)[C@@H]1c1ccc(C#CC2CCCCC2)cc1,-
COCC#Cc1ccc([C@@H]2[C@H]3CN(C(=O)NC4CCCC4)CCCCN3[C@H]2CO)cc1,-
COCC(=O)N1[C@H](C#N)[C@@H](c2ccccc2C2=CCCCC2)[C@H]1CO,-
CO[C@H](CN(C)S(=O)(=O)c1ccc(C)cc1)[C@@H](C)CN([C@@H](C)CO)S(=O)(=O)c1cccc(Cl)c1,-
CN1C(=O)c2cc(NC(=O)Nc3ccc(Cl)cc3)ccc2OC[C@@H]2O[C@H](CC(=O)NCCN3CCCCC3)CC[C@@H]21,-
N#Cc1ccc(-c2ccc(C3[C@@H]4CN(C(=O)c5ccccn5)C[C@H]3N4)cc2)cc1 (some centres undefined),-
COc1ccc(S(=O)(=O)N(C)C[C@H]2OCCCC[C@H](C)Oc3ccc(NC(=O)Cc4ccccc4)cc3C(=O)N([C@@H](C)CO)C[C@@H]2C)cc1,-
COc1cccc(-c2ccc([C@H]3[C@H](CO)N4C(=O)CN(C(=O)C5CCOCC5)C[C@@H]34)cc2)c1,-
O=C(c1cccc(F)c1)N1CC(=O)N2[C@@H](CO)[C@H](c3ccc(C4=CCCC4)cc3)[C@@H]2C1,-
O=C(c1cnccn1)N1CC(=O)N2[C@H](C1)[C@@H](c1ccc(C#CC3CC3)cc1)[C@@H]2CO,-
COc1ccc2c3c([nH]c2c1)[C@@H](CO)N(C(=O)Nc1ccc(F)cc1)CC31CN(S(=O)(=O)c2ccc(C)cc2)C1,-
Cc1ccccc1-c1ccc(C2[C@@H]3CN(C(=O)NC4CCCCC4)C[C@H]2N3)cc1 (some centres undefined),-8.23!
COc1cccc(S(=O)(=O)N[C@@H]2CC[C@@H](CC(=O)NC3Cc4ccccc4C3)O[C@@H]2CO)c1,-
O=C(c1ccccn1)N1CC(=O)N2[C@H](C1)[C@@H](c1ccc(C#Cc3ccccc3)cc1)[C@@H]2CO,-
Cc1cccc(-c2ccc([C@H]3[C@@H](CO)N4CCCCN(S(=O)(=O)c5cccs5)C[C@@H]34)cc2)c1,-
COc1ccc(-c2ccc([C@@H]3[C@@H](CO)N4C(=O)CN(C(=O)C5CCOCC5)C[C@H]34)cc2)cc1,-
COc1cccc(-c2ccc([C@@H]3[C@@H](CO)N4CCCCN(C(=O)NC(C)C)C[C@@H]34)cc2)c1,-5.97
O=C(c1ccncc1)N1CC(=O)N2[C@@H](CO)[C@@H](c3ccc(-c4cccnc4)cc3)[C@@H]2C1,-
Cn1cnc(S(=O)(=O)N2CCCCN3[C@H](C2)[C@@H](c2ccc(-c4ccccc4F)cc2)[C@@H]3CO)c1,-
O=C(CN1CCOCC1)N1CCCCN2[C@H](CO)[C@@H](c3ccc(C#Cc4ccccc4)cc3)[C@@H]2C1,-6.17
O=C(C1CCCCC1)N1CC(=O)N2[C@@H](CO)[C@H](c3ccc(-c4cccnc4)cc3)[C@@H]2C1,-
O=C(Nc1ccccc1F)N1CC(=O)N2[C@H](CO)[C@@H](c3ccc(-c4ccccc4)cc3)[C@H]2C1,-
Cc1cccc(S(=O)(=O)N2CCCCN3[C@@H](CO)[C@H](c4ccc(C#CC5CC5)cc4)[C@@H]3C2)c1,-
SMILES,IDE exosite inh
COc1cccc(NC(=O)C[C@H]2CC[C@@H]3[C@H](COc4ccc(NS(=O)(=O)c5cccc(F)c5)cc4C(=O)N3C)O2)c1,-
N#C[C@@H]1[C@@H](c2ccc(C3=CCCCC3)cc2)[C@H](CO)N1S(=O)(=O)c1ccccc1,-
Cc1ccccc1-c1ccc([C@@H]2[C@@H](CO)N3CCCCN(S(=O)(=O)c4cn(C)cn4)C[C@H]23)cc1,-
O=C(Cc1ccncc1)N1CC(=O)N2[C@H](C1)[C@@H](c1ccc(C3=CCCC3)cc1)[C@@H]2CO,-
Cc1ccc(-c2ccc([C@@H]3[C@@H](CO)N4C(=O)CN(C(=O)c5ccc(F)cc5)C[C@H]34)cc2)cc1,-
COc1cccc(C#Cc2ccc([C@@H]3[C@@H](CO)N(C(=O)c4ccccn4)[C@H]3C#N)cc2)c1,-
COc1ccc2c3c(n(C)c2c1)[C@H](CO)N(Cc1cccc(F)c1)CC31CCN(C(=O)Cc2ccccc2)CC1,-3.7
Cn1cnc(S(=O)(=O)N2CCCCN3[C@H](CO)[C@@H](c4ccc(-c5ccc(F)cc5)cc4)[C@H]3C2)c1,-
COc1ccc(NC(=O)N2CCC3(CC2)CN(C(=O)CN2CCOCC2)[C@@H](CO)c2[nH]c4cc(OC)ccc4c23)cc1,-
COc1ccccc1NC(=O)N1C[C@@H]2[C@H](c3ccccc31)[C@H](CO)N2C(=O)C1CCCC1,-
OC[C@H]1[C@@H](c2ccc(C#Cc3cccnc3)cc2)[C@H]2CN(Cc3ccccc3F)CCCCN21,-
C[C@H]1CN([C@@H](C)CO)C(=O)CCCn2nncc2CO[C@H]1CN(C)Cc1ccc2c(c1)OCCN2C,-
COc1ccc2c3c([nH]c2c1)[C@H](CO)N(Cc1cc(F)ccc1F)CC31CN(C(=O)C2CCC2)C1,-
COc1ccc(NC(=O)N2[C@@H]3CNC[C@H]2C3c2ccc(-c3ccc(C)cc3)cc2)cc1 (some centres undefined),-
O=C(Nc1cccc(F)c1)N1C[C@@H]2[C@H](c3ccccc31)[C@H](CO)N2C(=O)Cc1ccccn1,-

# Compound activity: PubChem, Broad Institute
